From PubChem BioAssay
Sampled rows, rich in hits. Any-hit rate of the full collection: about 21%.
Pf growth 48h – P. falciparum growth inhibition at 48 hours (one generation) | P. falciparum luciferase growth in erythrocytes, 48 h | Potency, µM (titrated, usually from 28.7 µM), inactives show at the top dose activity change, negative = inhibition, actives largely listed as inhibitors | 310,000 compounds, 5.9% hits | AID 504832; further: potency means the concentration at half of the fitted maximal effect; on the % scale 0 is the no-effect control and ±100 the full control effect
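Cell-based growth assay: transgenic P. falciparum expressing firefly luciferase, cultured in red cells within RPMI 1640 containing 0.5% w/v Albumax, 24 mM bicarbonate and gentamycin. A drop in luciferase activity indicates inhibition.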
Pf growth 96h – P. falciparum growth inhibition at 96 hours. P. falciparum luciferase reporter growth, 96 h. Potency, µM (doses to about 28.7 µM), for the others: top-dose activity change, negative = inhibition, hits mostly inhibitors. 320,000 compounds, 6.9% hits; further: potency means the concentration at half of the fitted maximal effect; on the % scale 0 is the no-effect control and ±100 the full control effect
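Parasite growth measured via integrated firefly luciferase reporter in P. falciparum. Infected erythrocytes at 2% hematocrit, 0.05% parasitemia final were treated 96 hours at 37 C under 5% CO2, and luminescence was read.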
Cycloheximide cs – counter-screen for Shiga toxin inhibitors: cycloheximide protein synthesis inhibition; 300,000 compounds, 12% hits; cell reporter, cycloheximide protein synthesis inhibition counterscreen; AID 2314; max response, %; in the data active means max response mostly above about 13%, no sharp cut-off; inactive means mostly below about 14%; further: read at 38.3 µM for the half of the compounds with a filed dose; 0% is about no effect
Giardia FBPA inh – Giardia lamblia aldolase inhibition. A8B2U2. purified Giardia FBPA. Potency, µM (highest dose often 59.6 µM), without a hit: at the top dose activity, negative = inhibition, actives largely listed as inhibitors. 290,000 compounds, 0.71% hits; further: potency means the concentration at half of the fitted maximal effect; on the % scale 0 is the no-effect control and ±100 the full control effect; nearly all actives have a fitted effect of over 55% in size
Target sequence (A8B2U2 whole entry, looked up): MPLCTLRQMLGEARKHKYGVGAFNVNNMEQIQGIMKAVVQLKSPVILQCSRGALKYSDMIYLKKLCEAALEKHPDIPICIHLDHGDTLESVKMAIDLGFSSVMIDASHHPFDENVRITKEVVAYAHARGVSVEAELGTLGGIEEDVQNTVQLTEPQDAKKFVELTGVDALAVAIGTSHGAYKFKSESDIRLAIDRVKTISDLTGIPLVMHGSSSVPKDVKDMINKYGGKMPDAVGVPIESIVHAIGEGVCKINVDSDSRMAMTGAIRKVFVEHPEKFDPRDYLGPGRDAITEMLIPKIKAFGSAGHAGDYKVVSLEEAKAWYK
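40 nM FBPA preincubated 10 min at RT with compound (up to 57.5 uM final), then substrate plus GAPDH/TPI/NAD/arsenate coupling and diaphorase/resazurin added. Fluorescence read after 20 min at RT, 525/598 nm.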
Shiga toxin inh – blocks Shiga toxin action in Vero cells | 290,000 compounds, 9.2% hits | inhibition, % at 38.7 µM | Vero cells, Shiga toxin protein synthesis inhibition reporter; in the data active means inhibition mostly above about 28%, no sharp cut-off; inactive means mostly below about 43%; further: 0% is about no effect
NS1 inh – influenza NS1 inhibition. Potency, µM (doses to about 46.1 µM), without a hit: at the highest dose activity, positive = more growth. AID 2326. 270,000 compounds, 0.4% hits; calls by dose curve; further: potency means the concentration at half of the fitted maximal effect; actives are rising curves; nearly all actives have a fitted effect of over 50% in size
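Recovery from NS1-induced slow growth read by OD600 in budding yeast switched to galactose assay medium (pH 6.0, -URA) at 1:100 dilution. Compound 23 nl per well; the matching strain lacking NS1 serves as control.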
* = called active by the depositor; u = inconclusive; x = no result shown; [ ] = remark or other dose. Unless noted, the call rests on the fitted dose curve; in most records, active means well fitted curve in the direction sought with a large enough effect; inconclusive means small, poorly fitted or top-dose-only effect, or another doubt; inactive means no such curve, though single readings can be large; an effect the other way counts as inactive or inconclusive.

SMILES	Pf growth 48h	Pf growth 96h	Cycloheximide cs	Giardia FBPA inh	Shiga toxin inh	NS1 inh
CCCNc1nc(C#N)nc(Nc2ccccc2)n1	x	x	x	3%	x	x
CC(=O)c1ccc(NC(=O)C2CCCN(c3ncnc4c3nc3n4CCCCC3)C2)cc1 (centres undefined)	u	6.6µM*	7	4%	-4	-2%
CCC(=O)Nc1ccc2nc(SCC(=O)N3CCOCC3)sc2c1	-13%	32%	13	-4%	8	x
O=c1c(-c2ccc(Cl)cc2)coc2c(CN3CCOCC3)c(O)ccc12	8.3µM*	10µM*	17	2%	23	u
CN(C(=O)C1CCCO1)c1nnc(-c2ccccn2)s1 (centres undefined)	40%	-1%	50*	0%	47*	-10%
C[C@H]1[C@H]2CC[C@H]3C4CC=C5C[C@@H](N(C)C)CC[C@]5(C)C4CC[C@]23CN1C (some centres undefined)	x	x	x	5%	x	x
Cn1cccc1/C=C1\SC(=O)N(c2ccccc2)C1=O	104%	66%	52*	3%	63*	2%
Fc1ccc(-[n+]2nc(Nc3ccccc3)sc2-c2cccc(Cl)c2Cl)cc1	50%	68%	-4	-1%	-9	10%
Cc1cc(Br)ccc1NC(=O)C1CCN(C(=O)c2ccco2)CC1	-5%	-3%	-4	-8%	3	2%
Cc1ccc(C(=O)Nc2ccc(C(=O)/C=C/c3cccs3)cc2)cc1	133%	51%	52*	1%	73*	-5%
CCS(=O)(=O)c1ccc(O)c(NC(=O)COc2ccc(OC)cc2)c1	24%	u	-3	17%	-12	4%
COc1ccccc1N1CCN(CCCCOc2ccc(C)cc2C)CC1	18%	u	-4	u	-6	-20%
CCN(C(=O)COC(=O)c1[nH]c(C)c(C(C)=O)c1C)C1CCS(=O)(=O)C1 (centres undefined)	u	13%	-3	-2%	-5	3%
COc1ccc2nc(Nc3ccc4c(c3)OCO4)sc2c1	159%	1%	39*	-3%	45*	u
FC(F)(F)c1cc(NC(=S)NC23CC4CC(CC(C4)C2)C3)cc(C(F)(F)F)c1	x	x	x	-1%	x	x
CCc1nc(SCC(=O)Nc2ccc(F)cc2)c2c(=O)n(C)c(=O)n(C)c2n1	u	u	-2	3%	-1	12%
CCN(CC(=O)Nc1c(F)cccc1F)C(=O)c1nc2nc(C)cc(C)n2n1	-15%	29%	x	x	x	x
O=C(N/N=C/c1cc(Br)ccc1O)Nc1ccccc1	u	8.3µM*	-2	-9%	76*	-33%
Cc1cc(NC(=O)c2cc(C(C)C)on2)no1	198%	u	48*	1%	67*	-48%
CCCNC(=O)NC(=O)CN1C(=O)NC(C)(c2ccc3ccccc3c2)C1=O (centres undefined)	10%	2%	-2	3%	-6	-5%
CC1=NN(c2ccccc2)C(=O)C1(C)[N+](=O)[O-] (centres undefined)	-15%	-10%	-4	3%	1	11%
COc1ccccc1C(=O)N(CCC1CCCN1C)c1nc2ccccc2s1 (centres undefined)	145%	14%	26*	2%	39	-2%
CCOC(=O)c1c(NC(C)=O)sc2c(O)c(CN3CCN(CC)CC3)ccc12	10µM*	-17%	-2	-12%	-16	13%
CCOC(=O)C1C(C(=O)NN)C1C(=O)Nc1ccccc1 (centres undefined)	13µM*	8%	3	0%	-6	x
CCCn1cc(CN2CCc3ccc(NC(=O)C4CCCO4)cc3C2)c(C)n1 (centres undefined)	-2%	u	-1	x	-34	24%
SMILES	Pf growth 48h	Pf growth 96h	Cycloheximide cs	Giardia FBPA inh	Shiga toxin inh	NS1 inh
O=C(N/N=C/c1c[nH]c2ccccc12)c1ccccc1Cl	30%	44%	26*	6%	55	4%
CCCN1CCN(CC(=O)Nc2cc(OCC)ccc2OCC)CC1	-1%[0.00184 µM]	-10%	-6	u	-4	3%
O=C(c1cccc(N2C(=O)C3C4C=CC(C4)C3C2=O)c1)N1CCN(c2ccccc2F)CC1 (centres undefined)	u	20%	-3	x	-4	1%
CCNS(=O)(=O)c1ccc(CCC(=O)NCc2ccccn2)cc1	0%	19%	5	-11%	x	5%
CN(C)C(=O)c1ccc(-c2cncnc2Nc2ccc(F)cc2)cc1	x	x	x	6%	x	x
Cc1cccc(CCNC(=O)C2CCCN(S(=O)(=O)c3cccc4nsnc34)C2)c1 (centres undefined)	u	35%	-3	-3%	7	-15%
Nc1c(C(=O)c2ccc(Br)cc2)oc2ccccc12	49%	-6%	30*	0%	45*	-13%
COc1ccc(NC(=O)CCc2nnc3ccc(N4CCN(c5cccc(OC)c5)CC4)nn23)cc1	12µM*	0.33µM*	0	x	32	u
CCN(c1ccccc1)S(=O)(=O)c1cc2c(cc1C)NC(=O)CO2	-17%	u	0	8%	-4	-5%
COc1ccc(C(=O)N2CCC3(CCCN(Cc4ccc(C#N)cc4)C3)CC2)cc1	x	x	x	-1%	x	x
Oc1c(N=NC(=S)Nc2ccccc2F)c2ccccc2n1Cc1ccccc1Cl	5.2µM*	u	11	0%	-3	x
COc1cc(OC)c(-c2nn3c(-c4ccco4)nnc3s2)cc1OC	10µM*	8%	-4	-4%	9	-44%
Cc1ccc2cn[nH]c2c1NC(=S)NC(=O)c1ccccc1	14%	-17%	-2	-14%	-13	17%
O=C(COc1ccc(S(=O)(=O)NC2CCCCC2)cc1)NCc1ccccn1	1%	4.1µM*	0	8%	-9	-6%
CC(=O)Nc1cccc(C(=O)N/N=C/c2ccc(F)cc2)c1	162%	u	34*	2%	83*	4%
O=S(=O)(c1ccc(Oc2ccc(S(=O)(=O)N3CCOCC3)cc2)cc1)N1CCOCC1	-12%	u	-1	5%	45	2%
c1coc(-c2nnc3sc(-c4cccs4)nn23)c1	-6%	x	14*	1%	45	-16%
O=C(Nc1ccc(Cl)c(S(=O)(=O)N2CCOCC2)c1)c1cc(-c2ccccn2)nc2ccccc12	12µM*	u	1	-6%	-6	x
COc1ccccc1CN1CCCC(N2CCN(c3ccccc3OC)CC2)C1 (centres undefined)	-7%	4.7µM*	-3	0%	-5	14%
Cc1ccc(-c2nnn(CC(=O)N(Cc3ccco3)C(C(=O)NC(C)(C)C)c3cccs3)n2)o1 (centres undefined)	15µM*	-9%	-4	-9%	2	-11%
